# Hit rate of the full screen: of about 1,200 compounds, about 30 (2%) were called active. A call without a number means that no potency is given here. Roughly 23% stayed inconclusive and do not appear here. This is one part of a sample in which actives are shown more often than they occur. Calls follow the shape of the dose curve; as a rule, active = well fitted inhibition curve with a large enough effect; inconclusive = small, poorly fitted or top-dose-only effect; inactive = flat fitted curve, though single readings scatter.
# Target: Single-stranded DNA cytosine deaminase (Homo sapiens) (UniProt Q9GZX7)
# Assay: Confirmatory qHTS assay for inhibitors of Activation Induced Cytidine Deaminase (AID): AID signals
# Details: recombinant AID, FRET deamination/UDG coupled fluorescence, 4 h; series mostly up to 115 µM
# Source text: Assay Provider (PI) Patricia Gearhart Ph.D. National Institute on Aging National Institute of Health (NIH), Bethesda, MD Assay Provider (PI) Rahul Kohli Ph.D. Perelman School of Medicine University of Pennsylvania, Philadelphia, PA Activation-Induced Deaminase (AID) is a cytosine deaminase which converts cytosine into uracil within stretches of ssDNA. The presence of uracil in DNA initiates a cascade of mutagenic DNA repair to introduce point mutations and DNA double strand breaks. Specific targeting of AID to the immunoglobulin heavy chain loci (Igh) promotes mutagenesis in the antibody variable region for somatic hypermutation (SHM) or switch regions leading to class switch recombination (CSR). However, AID also plays a role in accumulating unnecessary mutations across the genome. Mis-targeting of AID results in the initiation of tumor development and leads to greater drug resistance among cancer cells when continually expressed. To identify an AID inhibitor, a small molecule library will be screened in collaboration with NCATS core facility at NIH. To confirm biological function, inhibitors will be examined in an in vitro murine B-cell activation assay and subsequent secondary validation screens. Top molecules will be further screened to identify inhibitory efficacy against a wild type primary splenocytes assay. Using these approaches, we hope to identify a small molecule with great efficacy and low toxicity for use as a molecular probe to further characterize AID's intricacies, or even as a therapeutic. A FRET based analysis of cytosine deamination, was developed to identify potential inhibitors of AID catalytic activity. This screen has two signal output, Read 1 evaluates the AID inhibition response. The second readout (Read 2) evaluates UDG response and is uses as a counterscreen to exclude false positive inhibitors. Inhibition in AID and inactivity in the UDG signal is the desired outcome for this assay.
# PROTOCOL TABLE SEQUENCE No. (e.g., 1, 2, 3, etc.); […] (e.g., Cells, Incubation, Reagent, etc.); VALUE; DESCRIPTION 1a; Reagent; 3 uL; [4/3x] 1 uM AID/2.67 U/mL UDG 1b; Reagent; 3 uL; 2 U/mL UDG 1c; Reagent; 3 uL; 1 uM AID 2a; Compound; 46 nL; Follow-up plates (0.64 uM - 10 mM) 2b; Control; 46 nL; ATA (16.4 nM - 10 mM) 3; Time; 10 min; incubation at room temperature 4; Reagents; 1 uL; [4x] 250 nM DJC20 / 250 nM DJC23 [Substrate] 5; Time; 4 hr; incubation at room temperature 6; Reagent; 4 uL; [2x] 250 mM NaOH 7; Time; 15 sec; centrifuge at 1000 rpm 8; Time; 30 min; incubation at room temperature 9a; Detection; fluorescence (Read 1: AID); EnVision (PerkinElmer) plate reader, 540 excitation and 590 emission filters 9b; Detection; fluorescence (Read 2: UDG); EnVision (PerkinElmer) plate reader, 560 excitation and 665 emission filters NOTES (numbers refer to sequence above) 1a; Reagents were dispensed in a medium-binding black solid-bottom Greiner plates (789176F) using a BioRptr liquid dispenser. Dispense 3 uL of [4/3x] 1 uM AID (provided by Kohli lab) and [4/3x] 2 U/mL UDG (NEB M0280L) into columns 1, 2, 5 to 48. 1b; Dispense 3 uL of [4/3x] 2 U/mL UDG into column 3. 1c; Dispense 3 uL of [4/3x] 1 uM AID into column 4. 2a; Compound ([…] [uM]: 0.64; 3.2; 16; 80; 400; 2,000; 10,000; 20,000) double pin-transferred (Dip Factor = 2) using the Kalypsys (Wako USA) pintool equipped with a 1536 pinhead for a final concentration range of 7.32 nM - 114 uM. 2b; 10 mM Aurintricarboxylic Acid (Sigma A1895) (ATA, 8-point, n = 2, 1:2.5 dilution in column 2) double pin-transferred (Dip Factor = 2) using the Kalypsys (Wako USA) pintool equipped with a 1536 pinhead for a [final] range of 186 nM - 114 uM. 3; Room temperature incubation. 4; Dispense 1 uL of substrate mixture from the Kohli lab [4x] […] DJC20 and [4x] 250 nM DJC23 into columns 1 to 48 . 5; Room temperature incubation. 6; Dispense 4 uL of […] [2x] 250 mM NaOH into columns 1 to 48. 7; Centrifugation step to remove bubbles. […]
# Potency is read from the fitted curve at half-maximal effect.
# Sequence of Single-stranded DNA cytosine deaminase (Homo sapiens) (Q9GZX7 whole entry, looked up): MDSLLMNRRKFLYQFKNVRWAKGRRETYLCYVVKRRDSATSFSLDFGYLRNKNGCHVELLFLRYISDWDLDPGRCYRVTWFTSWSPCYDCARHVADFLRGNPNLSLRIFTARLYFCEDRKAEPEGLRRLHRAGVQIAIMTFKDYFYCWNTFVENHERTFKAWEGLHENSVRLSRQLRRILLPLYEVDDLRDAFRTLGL
row,Structure (SMILES),Potency
1,NCC(O)c1cc(O)c(O)cc1F (stereo unspecified),inactive
2,CCCC1=Nc2cc(C(=O)NCCCN(CC)CC)ccc2Sc2ccccc21,inactive
3,Cc1cccc(CN2C(=O)CN=C(c3ccccc3)c3cc(Cl)ccc32)c1,inactive
4,NC(Cc1cc(O)c(O)cc1O)C(=O)O (stereo unspecified),22.4 µM (active)
5,Cc1ccccc1CN1C(=O)C(C)N=C(c2ccccc2)c2ccccc21 (stereo unspecified),inactive
6,COc1cc(C(c2c(O)c3ccccc3oc2=O)c2c(C)n(C)n(-c3ccccc3)c2=O)ccc1O (stereo unspecified),inactive
7,O=C(c1ccc2c(c1)N(Cc1ccc(F)cc1)C(=O)c1ccccc1S2)N1CCC2(CC1)OCCO2,inactive
8,O=C(Nc1cc(C(F)(F)F)cc(C(F)(F)F)c1)c1cccn(Cc2ccccc2Cl)c1=O,inactive
9,CC(=O)c1c(O)c(C)c(O)c(Cc2c(O)c3c(c(C(=O)/C=C/c4ccccc4)c2O)OC(C)(C)C=C3)c1O,14.1 µM (active)
10,Cc1ccccc1CN1C(=O)CN=C(c2ccccc2)c2cc(Cl)ccc21,inactive
11,Cc1c(C(c2ccc(Cl)cc2Cl)c2c(O)c3ccccc3oc2=O)c(=O)n(-c2ccccc2)n1C (stereo unspecified),inactive
12,Cc1ccc(NC(=O)N(Cc2ccc3c(c2)OCO3)C2CCN(Cc3ccccc3)CC2)cc1C,inactive
13,COc1ccc2c(c[n+](C)c3c4cc5c(cc4ccc23)OCO5)c1OC,17.8 µM (active)
14,O=S1(=O)N(CCN2CC=C(c3c[nH]c4cc(F)ccc34)CC2)c2cccc3c2N1CCC3,inactive
15,CN1CC[C@@]2(C)c3cc(O)ccc3N(C)C12 (stereo partly specified),22.4 µM (active)
16,Cc1cccc(-c2nc(CN3C(=O)CN=C(c4ccccc4)c4ccccc43)c(C)o2)c1,inactive
